Measurements reported in PubChem BioAssay.
Where “and” joins values, the source holds several entries; their conditions need not be identical. Identical values can stand only once. Inconclusive results are not listed. For some assays here: Results with a measured potency or affinity are listed apart. Calls of active or inactive are those of the source. Unless noted, the rule behind the calls is not given here.

Key:
[1] = P. berghei load reduction in hepatocytes – cell-based, HepG2, luciferase luminescence, HepG2 viability, primary screen (AID 624349; in the data active = parasite load remaining mostly below about 12%, no sharp cut-off; inactive = mostly above about 10%;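 note: 100% = mean of DMSO negative control wells on the same plate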); details: P. berghei liver stage in HepG2, luciferase luminescence, concentration not given here; parasite load remaining: stronger effect = lower value; viability: measured here: HepG2 viability without parasites
[2] = system: Hepatitis C virus NS3 helicase; experiment: blockers of NS3h binding to ssDNA – biochemical, fluorescence polarization, LOPAC1280 library, primary screen (AID 687035; in the data active = inhibition above about 37%); details: Purified HCV NS3 helicase, Cy5-dT15 ssDNA binding fluorescence polarization; stronger effect = higher value; concentration not given here
[3] = compounds altering Cy5-DNA-NS3h complex signal – biochemical, LOPAC1280, artefact control for HCV NS3 helicase inhibitor project (AID 687037); details: Cy5-DNA-NS3h complex fluorescence interference counterscreen
[4] = signal quenchers or enhancers, Cy5 substrate/SSB – biochemical, NIH Clinical Collection, E. coli SSB, artefact control for HCV NS3 helicase inhibitor project (AID 743268); details: Cy5-oligo bound E. coli SSB, fluorescence interference
[5] = system: Hepatitis C virus NS3 helicase; experiment: blockers of NS3h binding to DNA – biochemical, fluorescence polarization, NIH Clinical Collection, primary screen (AID 743270); details: NS3 helicase binding to Cy5-dT15 DNA, stronger effect = higher value, concentration not given here
[6] = target: Single-stranded DNA-binding protein (Escherichia coli (strain K12)) (UniProt P0AGE0); experiment: SSB-ssDNA binding inhibitors – biochemical, fluorescence polarization, NIH Clinical Collection, counter-screen for HCV NS3 helicase inhibitor project (AID 743271; in the data active = inhibition above about 28%); details: E. coli SSB-DNA binding, stronger effect = higher value, concentration not given here
[7] = compounds distorting NS3 helicase fluorescence signal – biochemical, NIH Clinical Collection, artefact control for HCV NS3 helicase inhibitor project (AID 743272); details: fluorescence interference counterscreen, HCV NS3 helicase assay; stronger effect = lower value;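 note: HCV NS3 helicase with a Cy5 labelled single stranded DNA probe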
[8] = system: Neuropilin-2 / VEGF-C interaction (human); experiment: small molecules blocking Neuropilin-2/VEGF-C interaction – biochemical, microplate binding format, z-score (AID 743281); details: microplate NRP2/VEGF-C binding assay; stronger effect = lower value
[9] = modulation of C. elegans fzo-1 (AID 1259413);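 note: fzo-1 mutant C. elegans worms in liquid wells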; details: C. elegans fzo-1 modulator screen, mean read-out; stronger effect = higher value
[10] = EMT-state selective cytotoxicity in co-culture – imaging, PC-3E GFP, TEM4-18 mCherry, primary screen (AID 1345086;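 active = compounds killing one labelled cell type while sparing the other, by normalised counts and ratio limits, not self-fluorescent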;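 note: cells exposed to compound for 72 h before imaging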;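 for red/green cell ratio (normalised): normalised mesenchymal count divided by normalised epithelial count so high means epithelial killing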); details: PC-3E GFP / TEM4-18 mCherry co-culture, imaging cell counts, at 1 µM
[11] = viability loss in pontine glioma line – cell-based, JHH-DIPG-1, MIPE4.0, CellTiter-Glo, qHTS, dose response (AID 1347062; cut-off not given, nearly all actives have AC50 up to about 27 µM;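 note: cells exposed to compound for two days before readout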); details: JHH-DIPG-1 viability, CellTiter-Glo ATP luminescence
[12] = viability loss in pontine glioma line – cell-based, SU-DIPG-IV, MIPE4.0, CellTiter-Glo, qHTS, dose response (AID 1347063; cut-off not given, nearly all actives have AC50 up to about 30 µM;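 note: compound exposure lasted 48 hours before the viability readout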); details: CellTiter-Glo ATP luminescence
[13] = viability loss in pontine glioma line – cell-based, SU-DIPG-XXV, MIPE5.0, CellTiter-Glo, qHTS, dose response (AID 1347065; cut-off not given, nearly all actives have AC50 up to about 26 µM;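 note: cells exposed to compound for 48 hours before ATP readout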); details: CellTiter-Glo ATP luminescence
[14] = JHH-DIPG-1 glioma cell viability, MIPE5.0 library, CellTiter-Glo luminescence, qHTS (AID 1347067; cut-off not given, nearly all actives have AC50 up to about 26 µM;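 note: cells exposed to compound for 48 hours before readout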); details: JHH-DIPG-1 glioma viability, CellTiter-Glo ATP luminescence
[15] = growth inhibition of DIPG cells – cell-based, MIPE5.0 library, qHTS (AID 1347068; cut-off not given, nearly all actives have IC50 up to about 30 µM); details: SU-DIPG-XXV viability
[16] = compounds altering HSF1 focus formation in cells – imaging, Selleck Cancer Library (AID 1347162; in the data active = plate-normalised HSF1 focus index below about 0.46); details: human cells, HSF1 nuclear foci imaging, at 10 µM; SSMD: measured here: HSF1 foci SSMD mean; cell count: measured here: cell number; plate-normalised HSF1 focus index: stronger effect = lower value
[17] = blockers of cellular phospholipid synthesis – cell-based, LOPAC library, screen 4, primary screen (AID 1347384); details: animal cells, phospholipid biosynthesis inhibition screen; at 10 µM
[18] = MELAS cybrid and Rieske KO viability enhancers – cell-based, MELAS cybrids, Rieske KO mouse fibroblasts, CellTiter-Glo, primary screen (AID 1508586;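 active = mean z-score across replicates of 1.96 or higher in either the MELAS or the Rieske mutant cell line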;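 note: z relative to plate mean and SD of compound and empty wells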); details: low glucose
[19] = target: NAD(+) hydrolase SARM1 (Homo sapiens) (UniProt Q6SZW1); experiment: blocking NAD cleavage by SARM1 SAM-TIR – cell lysate, NAD-Glo luminescence (AID 1508614;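 active = compound whose remaining NAD level is above about 45 nM, limit read from the data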;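 note: higher remaining NAD means stronger inhibition of SARM1 NADase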); details: SAM-TIR HEK293T lysate NADase, at 1 µM, stronger effect = higher value
[20] = galactose survival enhancers in mitochondrial complex I cybrids – cell-based, galactose medium, ATP luminescence, primary screen (AID 1645843;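 active = z-score of at least 1.8 in each of two replicates, scored against plate mean and spread of sample wells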;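 note: positive z means more ATP and so rescue of galactose-driven cybrid death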); details: complex I mutant cybrid cells, 72 h, stronger effect = higher value
F380Y = experiment: BK channel mutant inhibitors and activators – cell-based, U2OS BacMam, thallium flux, beta subunits, selectivity assay, profiling panel (AID 1259406;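 active = thallium flux through the channel raised or lowered by more than 3 SD from vehicle-only wells, actives on both sides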;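 note: initial slope of Thallos dye fluorescence rise after thallium is added; log ratio against the mean of 0.3% DMSO vehicle wells on the same plate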); details: U2OS BacMam BK variants, at 30 µM
F380Y/beta1 = experiment: as above; details: U2OS BacMam BK variants, at 30 µM
F380Y/beta2Delta = experiment: as above; details: U2OS BacMam BK variants, at 30 µM
F380Y/beta4 = experiment: as above; details: U2OS BacMam BK variants, at 30 µM
[21] = target: Calcium-activated potassium channel subunit alpha-1 (Homo sapiens) + Leucine-rich repeat-containing protein 26 (Homo sapiens) (UniProt Q12791+Q2I0M4); experiment: as above; details: U2OS BacMam BK variants, F380Y/Slo1WT/gamma1, at 30 µM
R275C = experiment: as above; details: U2OS BacMam BK variants, at 30 µM
R275C/beta1 = experiment: as above; details: U2OS BacMam BK variants, at 30 µM
R275C/beta2Delta = experiment: as above; details: U2OS BacMam BK variants, at 30 µM
R275C/beta4 = experiment: as above; details: U2OS BacMam BK variants, at 30 µM
R275C/Slo1WT/beta2 = experiment: as above; details: U2OS BacMam BK variants, at 30 µM
[22] = antimalarial activity against Dd2 strain (AID 2302;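 active = growth inhibition above 50% at the single 2 µM test dose, taken to imply half-maximal potency below 2 µM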;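 note: 0% = DMSO untreated growth and 100% = chloroquine plus artemisinin killed control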); details: P. falciparum Dd2 in RBCs, LDH growth readout, 72 h; at 2 µM; stronger effect = higher value
[23] = target: L-lactate dehydrogenase (Plasmodium falciparum (isolate CDC / Honduras)) (UniProt Q27743); experiment: PfLDH activity inhibition – cell lysate, 3D7 strain, counter-screen for P. falciparum growth inhibition project (AID 2304);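 note: 0% = vehicle and 100% = reference inhibitor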; details: P. falciparum 3D7 crude extract, LDH APAD/NBT absorbance; at 2 µM; stronger effect = higher value
[24] = inhibition of 3D7 malaria parasite growth – strain 3D7 (AID 2306);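 note: 0% = DMSO wells and 100% = chloroquine plus artemisinin control wells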; details: P. falciparum 3D7 erythrocytic growth, LDH absorbance, 72 h; at 2 µM; stronger effect = higher value
[25] = target: Calcium-dependent protein kinase 1 (Plasmodium falciparum (isolate 3D7)) (UniProt P62344); experiment: PfCDPK1 kinase inhibitors, biochemical, TCAMS library (AID 1159585; cut-off not given, nearly all actives have IC50 up to about 0.98 µM;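 note: inhibitors leave more ATP so luminescence rises with inhibition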); details: recombinant PfCDPK1, Kinase-Glo ATP depletion luminescence
[26] = target: Plasmodium falciparum protein kinase 6 (PK6, PF3D7_1337100) (UniProt Q8IDW1); experiment: PfPK6 kinase inhibitors, biochemical, TCAMS library (AID 1159586); details: recombinant PfPK6, Kinase-Glo ATP depletion luminescence
[27] = target: Protein kinase 7 (PK7), Plasmodium falciparum 3D7 (PF3D7_0213400) (UniProt Q7YTF7); experiment: inhibition of Plasmodium PK7 catalytic activity – biochemical, TCAMS antimalarial set, Kinase-Glo luminescence (AID 1159587); details: recombinant PfPK7, Kinase-Glo ATP depletion luminescence
[28] = target: Calcium-dependent protein kinase 4 (Plasmodium falciparum (isolate 3D7)) (UniProt Q8IBS5); experiment: PfCDPK4 kinase inhibitors, biochemical, TCAMS library (AID 1159588; cut-off not given, nearly all actives have IC50 up to about 0.91 µM); details: recombinant PfCDPK4, Kinase-Glo ATP depletion luminescence
[29] = human hepatoma cell viability loss – ATP luminescence, cytotoxicity control for P. falciparum antimalarial project, primary screen (AID 2303;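 active = inhibition above 50%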;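 note: 0% = DMSO wells and 100% = digitonin-killed cells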); details: HepG2 viability, 24-48 h, at 10 µM, stronger effect = higher value

Chain of Calcium-dependent protein kinase 1 (Plasmodium falciparum (isolate 3D7)) (P62344 whole entry, looked up): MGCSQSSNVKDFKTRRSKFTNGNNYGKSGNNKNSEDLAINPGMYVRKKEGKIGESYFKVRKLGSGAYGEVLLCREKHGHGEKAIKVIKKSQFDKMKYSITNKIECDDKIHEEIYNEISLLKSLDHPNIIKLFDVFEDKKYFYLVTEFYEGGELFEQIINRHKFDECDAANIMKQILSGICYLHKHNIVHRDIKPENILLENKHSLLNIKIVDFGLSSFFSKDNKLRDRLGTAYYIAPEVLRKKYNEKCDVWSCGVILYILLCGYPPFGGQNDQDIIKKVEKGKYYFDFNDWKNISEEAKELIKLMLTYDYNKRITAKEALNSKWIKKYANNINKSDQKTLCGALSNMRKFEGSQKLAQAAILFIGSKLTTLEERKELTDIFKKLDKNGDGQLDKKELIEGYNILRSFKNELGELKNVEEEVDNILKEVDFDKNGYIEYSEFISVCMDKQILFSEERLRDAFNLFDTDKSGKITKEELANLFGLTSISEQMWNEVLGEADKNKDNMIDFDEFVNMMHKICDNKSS
Chain of Protein kinase 7 (PK7), Plasmodium falciparum 3D7 (PF3D7_0213400) (Q7YTF7 1-343): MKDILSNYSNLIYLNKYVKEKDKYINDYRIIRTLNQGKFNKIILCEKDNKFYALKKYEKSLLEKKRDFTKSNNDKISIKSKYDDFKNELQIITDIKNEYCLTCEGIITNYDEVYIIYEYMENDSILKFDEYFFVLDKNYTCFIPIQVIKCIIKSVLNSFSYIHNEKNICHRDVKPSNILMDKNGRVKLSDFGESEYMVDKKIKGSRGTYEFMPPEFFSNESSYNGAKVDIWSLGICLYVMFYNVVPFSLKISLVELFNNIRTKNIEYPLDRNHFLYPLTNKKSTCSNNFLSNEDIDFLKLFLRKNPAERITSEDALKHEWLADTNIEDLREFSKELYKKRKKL
Chain of L-lactate dehydrogenase (Plasmodium falciparum (isolate CDC / Honduras)) (Q27743 whole entry, looked up): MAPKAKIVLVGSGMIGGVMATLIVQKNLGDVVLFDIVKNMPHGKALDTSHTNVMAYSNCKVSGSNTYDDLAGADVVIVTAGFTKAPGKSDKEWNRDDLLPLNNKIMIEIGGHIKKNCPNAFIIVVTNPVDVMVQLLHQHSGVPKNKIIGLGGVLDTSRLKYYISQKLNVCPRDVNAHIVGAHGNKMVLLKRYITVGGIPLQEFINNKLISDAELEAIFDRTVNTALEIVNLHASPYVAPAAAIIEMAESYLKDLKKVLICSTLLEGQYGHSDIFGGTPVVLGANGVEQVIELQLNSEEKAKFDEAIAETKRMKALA
Chain of Calcium-dependent protein kinase 4 (Plasmodium falciparum (isolate 3D7)) (Q8IBS5 whole entry, looked up): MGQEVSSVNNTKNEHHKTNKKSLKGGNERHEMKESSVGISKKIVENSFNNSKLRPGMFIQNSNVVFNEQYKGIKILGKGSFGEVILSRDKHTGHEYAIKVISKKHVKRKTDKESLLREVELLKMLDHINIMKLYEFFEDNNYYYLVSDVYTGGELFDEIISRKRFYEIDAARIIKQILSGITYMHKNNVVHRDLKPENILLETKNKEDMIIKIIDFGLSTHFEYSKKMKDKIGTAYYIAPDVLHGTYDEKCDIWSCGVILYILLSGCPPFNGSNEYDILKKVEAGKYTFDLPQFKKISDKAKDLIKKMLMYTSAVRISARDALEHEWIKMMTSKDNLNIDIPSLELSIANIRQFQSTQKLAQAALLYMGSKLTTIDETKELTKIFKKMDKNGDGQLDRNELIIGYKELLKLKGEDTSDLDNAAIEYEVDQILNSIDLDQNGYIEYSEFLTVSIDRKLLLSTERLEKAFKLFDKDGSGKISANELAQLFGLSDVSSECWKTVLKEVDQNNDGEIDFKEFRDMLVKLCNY
Chain of Plasmodium falciparum protein kinase 6 (PK6, PF3D7_1337100) (Q8IDW1 1-305): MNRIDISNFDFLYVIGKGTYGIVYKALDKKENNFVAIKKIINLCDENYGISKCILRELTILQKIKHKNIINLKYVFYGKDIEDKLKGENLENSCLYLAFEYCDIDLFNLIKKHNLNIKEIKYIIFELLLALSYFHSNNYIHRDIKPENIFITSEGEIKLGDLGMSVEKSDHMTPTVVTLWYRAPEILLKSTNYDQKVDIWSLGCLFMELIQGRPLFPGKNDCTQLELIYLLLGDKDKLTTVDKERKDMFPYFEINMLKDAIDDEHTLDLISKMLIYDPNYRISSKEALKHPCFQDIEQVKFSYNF
Chain of Calcium-activated potassium channel subunit alpha-1 (Homo sapiens) + Leucine-rich repeat-containing protein 26 (Homo sapiens) (Q2I0M4 whole entry, looked up, one chain of several): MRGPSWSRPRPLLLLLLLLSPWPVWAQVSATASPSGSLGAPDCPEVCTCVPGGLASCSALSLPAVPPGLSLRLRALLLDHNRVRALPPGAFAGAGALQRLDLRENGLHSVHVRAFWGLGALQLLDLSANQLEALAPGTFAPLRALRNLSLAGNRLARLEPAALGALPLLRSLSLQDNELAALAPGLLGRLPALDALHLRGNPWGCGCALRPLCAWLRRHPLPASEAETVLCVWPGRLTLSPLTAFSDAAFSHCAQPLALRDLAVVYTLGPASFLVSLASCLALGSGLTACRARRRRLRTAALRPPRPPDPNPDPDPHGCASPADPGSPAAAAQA
Chain of NAD(+) hydrolase SARM1 (Homo sapiens) (Q6SZW1 whole entry, looked up): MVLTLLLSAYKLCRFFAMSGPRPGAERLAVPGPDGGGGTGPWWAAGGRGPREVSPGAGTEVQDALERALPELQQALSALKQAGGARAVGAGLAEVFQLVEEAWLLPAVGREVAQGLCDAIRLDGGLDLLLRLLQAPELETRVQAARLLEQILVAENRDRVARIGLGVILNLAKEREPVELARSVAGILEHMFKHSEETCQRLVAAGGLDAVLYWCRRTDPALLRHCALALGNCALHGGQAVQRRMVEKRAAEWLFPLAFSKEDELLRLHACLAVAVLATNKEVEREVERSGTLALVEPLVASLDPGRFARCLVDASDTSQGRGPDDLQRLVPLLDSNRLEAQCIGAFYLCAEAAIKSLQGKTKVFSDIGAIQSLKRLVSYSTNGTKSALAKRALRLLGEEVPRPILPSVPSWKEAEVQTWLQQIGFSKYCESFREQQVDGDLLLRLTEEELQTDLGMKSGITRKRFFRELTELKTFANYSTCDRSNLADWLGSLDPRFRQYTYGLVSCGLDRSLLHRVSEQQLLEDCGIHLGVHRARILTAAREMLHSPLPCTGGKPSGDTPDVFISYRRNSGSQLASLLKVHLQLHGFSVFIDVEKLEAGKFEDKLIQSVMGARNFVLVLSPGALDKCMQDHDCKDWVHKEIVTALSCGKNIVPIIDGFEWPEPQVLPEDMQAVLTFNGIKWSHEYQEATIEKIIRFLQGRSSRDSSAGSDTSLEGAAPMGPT

CC(O)(CS(=O)(=O)c1ccc(F)cc1)C(=O)Nc1ccc(C#N)c(C(F)(F)F)c1 (stereo not given)
7580: cell count [16]
0.64: normalised cell number ([10]; measured here: epithelial PC-3E GFP cell survival)
71.8% and 108%: viability [1]
active: AC50 [11] 9.35 µM | AC50 [12] 13.2 µM | log fold change Tl+ flux (R275C/beta1) 0.266 | log fold change Tl+ flux (R275C/beta2Delta) 0.179
2.85: SSMD [16]
inactive: parasite load remaining [1] 85.6% and 26.5% | inhibition [2] 0% | fluorescence ratio (interference) [3] 1 | fluorescence ratio [4] 1 | inhibition [5] 0.4% | inhibition [6] -0.87% | fluorescence ratio [7] 0.95 | z-score [8] 0.117 | mean signal [9] 225 | red/green cell ratio (normalised) ([10]; actives lie on both sides) 1.31 | outcome [13] | outcome [14] | outcome [15] | plate-normalised HSF1 focus index [16] 1.1 | outcome [17] | z-score ([18]; MELAS cybrid survival, CellTiter-Glo 48 h, stronger effect = higher value) -0.358 and -0.11 and 0.746 | remaining NAD [19] 10 nM | z-score [20] -0.24 and -0.44 and 0.235 | log fold change Tl+ flux (F380Y) -0.0003 | log fold change Tl+ flux (F380Y/beta1) 0.0749 | log fold change Tl+ flux (F380Y/beta2Delta) -0.0358 | log fold change Tl+ flux (F380Y/beta4) -0.0644 | log fold change Tl+ flux [21] 0.0529 | log fold change Tl+ flux (R275C) -0.0123 | log fold change Tl+ flux (R275C/beta4) 0.0752 | log fold change Tl+ flux (R275C/Slo1WT/beta2) -0.00212
0.84: normalised cell number ([10]; measured here: mesenchymal TEM4-18 mCherry cell survival)
0.621 and -0.29 and 0.356: z-score ([18]; Rieske KO mouse fibroblast survival, CellTiter-Glo 72 h)

COc1ccc(C(=O)c2ccc3[nH]cc(C4=CCN(C)CC4)c3c2)cc1
inactive: inhibition [23] 4% | outcome [25] | outcome [26] | outcome [27] | outcome [28]
active: growth inhibition [22] 55% | growth inhibition [24] 88%

CC(Cc1ccc(S(=O)(=O)N(C(C)C)C(C)C)cc1)NCC(O)c1cccc(C(F)(F)F)c1 (stereo not given)
active: growth inhibition [22] 93% | growth inhibition [24] 96%
inactive: inhibition [29] 21% | inhibition [23] 4% | outcome [25] | outcome [26] | outcome [27] | outcome [28]

COC(=O)c1ccc(CC(C)NCC(O)c2ccc(Cl)c(Cl)c2)cc1 (stereo not given)
inactive: growth inhibition [22] 33% | inhibition [29] -1% | inhibition [23] 0% | outcome [25] | outcome [26] | outcome [27] | outcome [28]
active: growth inhibition [24] 87%

O=C(/C=C/c1ccc(Cl)c(Cl)c1)NCCC1CCC(N2CCC(c3c[nH]c4ccc(O)cc34)CC2)CC1 (stereo not given)
inactive: growth inhibition [22] 3% | inhibition [29] 19% | inhibition [23] -7% | outcome [25] | outcome [26] | outcome [27] | outcome [28]
active: growth inhibition [24] 102%

CSC(=NCc1ccccc1Cl)NC(N)=N[N+](=O)[O-]
inactive: log fold change Tl+ flux (F380Y) 0.0102 | log fold change Tl+ flux (F380Y/beta1) 0.0433 | log fold change Tl+ flux (F380Y/beta2Delta) 0.00986 | log fold change Tl+ flux (F380Y/beta4) 0.0594 | log fold change Tl+ flux [21] 0.0227 | log fold change Tl+ flux (R275C) -0.0153 | log fold change Tl+ flux (R275C/beta1) -0.0278 | log fold change Tl+ flux (R275C/beta2Delta) 0.0233 | log fold change Tl+ flux (R275C/beta4) -0.0373 | log fold change Tl+ flux (R275C/Slo1WT/beta2) -0.0343

CN1CC=C(c2c[nH]c3ccc(C(=O)c4nccs4)cc23)CC1
inactive: inhibition [23] 7% | outcome [25] | outcome [26] | outcome [27] | outcome [28]
active: growth inhibition [22] 73% | growth inhibition [24] 89%

CC[C@H]1CN2CC[C@H]1C[C@H]2[C@H](O)c1cc(-c2ccc(F)cc2)nc2ccc(OC)cc12
active: growth inhibition [22] 98% | growth inhibition [24] 99%
inactive: inhibition [29] 34% | inhibition [23] 5% | outcome [25] | outcome [26] | outcome [27] | outcome [28]

N#CC(C#N)=Cc1cccnc1
inactive: log fold change Tl+ flux (F380Y) 0.00869 | log fold change Tl+ flux (F380Y/beta1) 0.00181 | log fold change Tl+ flux (F380Y/beta2Delta) -0.0117 | log fold change Tl+ flux (F380Y/beta4) -0.0312 | log fold change Tl+ flux [21] 6.5e-05 | log fold change Tl+ flux (R275C) -0.0132 | log fold change Tl+ flux (R275C/beta1) -0.0358 | log fold change Tl+ flux (R275C/beta2Delta) -0.0205 | log fold change Tl+ flux (R275C/beta4) 0.025 | log fold change Tl+ flux (R275C/Slo1WT/beta2) -0.0203

O=[N+]([O-])c1ccc(Oc2c(Cl)cc(S(=O)(=O)NC3CCC(CN4CCC(c5c[nH]c6ccccc56)CC4)CC3)cc2Cl)c(Cl)c1 (stereo not given)
inactive: inhibition [29] 30% | inhibition [23] -4% | outcome [25] | outcome [26] | outcome [27] | outcome [28]
active: growth inhibition [22] 64% | growth inhibition [24] 100%
